Our source for the binding signal values is paper PMC7862700, “An all-to-all approach to the identification of sequence-specific readers for epigenetic DNA modifications on cytosine”.

Experiment in all cases: DAPPL (digital affinity profiling via proximity ligation, sequencing); 10 mM Tris-HCl pH 7.5, 50 mM NaCl, 1 mM DTT, 4% glycerol, room temperature, 30 min; GST-TFs on glutathione beads, 16-mer random dsDNA library, 0.1% formaldehyde crosslink after washing; high values mean tight binding
For one test, the target named is T1, FLI1 (Homo sapiens, UniProt Q01543 1-452).
T1 sequence: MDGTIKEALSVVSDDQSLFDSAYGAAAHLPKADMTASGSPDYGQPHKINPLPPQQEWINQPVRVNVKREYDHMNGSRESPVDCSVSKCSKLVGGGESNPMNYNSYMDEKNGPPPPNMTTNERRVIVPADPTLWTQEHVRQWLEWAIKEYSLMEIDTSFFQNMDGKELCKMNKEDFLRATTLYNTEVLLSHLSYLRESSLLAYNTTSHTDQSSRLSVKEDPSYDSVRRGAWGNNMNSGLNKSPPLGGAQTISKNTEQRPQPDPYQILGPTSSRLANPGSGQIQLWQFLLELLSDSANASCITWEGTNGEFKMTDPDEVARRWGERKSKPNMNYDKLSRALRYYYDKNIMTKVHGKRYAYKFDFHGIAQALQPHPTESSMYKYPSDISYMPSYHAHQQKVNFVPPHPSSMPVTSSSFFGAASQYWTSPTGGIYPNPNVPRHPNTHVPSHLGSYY
Conditions: protein: recombinant; tags: N-terminal GST; dsDNA, one strand shown. The essentials: (§1)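 Binding signal is given per hexamer as its read frequency for a factor divided by its frequency in the tag-only sample. GST-fused human transcription factors were expressed in yeast, captured on glutathione beads, barcoded with DNA and pooled with that sample, then incubated with 200 nmole of a 16-mer random double-stranded DNA library in Tris/NaCl/DTT/glycerol buffer for 30 min at room temperature. The pools were then washed, crosslinked, proximity-ligated, amplified by PCR and sequenced on an Illumina NextSeq500.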

In another test the target is T2, ELK1 (Homo sapiens, UniProt P19419 1-428).
T2 sequence: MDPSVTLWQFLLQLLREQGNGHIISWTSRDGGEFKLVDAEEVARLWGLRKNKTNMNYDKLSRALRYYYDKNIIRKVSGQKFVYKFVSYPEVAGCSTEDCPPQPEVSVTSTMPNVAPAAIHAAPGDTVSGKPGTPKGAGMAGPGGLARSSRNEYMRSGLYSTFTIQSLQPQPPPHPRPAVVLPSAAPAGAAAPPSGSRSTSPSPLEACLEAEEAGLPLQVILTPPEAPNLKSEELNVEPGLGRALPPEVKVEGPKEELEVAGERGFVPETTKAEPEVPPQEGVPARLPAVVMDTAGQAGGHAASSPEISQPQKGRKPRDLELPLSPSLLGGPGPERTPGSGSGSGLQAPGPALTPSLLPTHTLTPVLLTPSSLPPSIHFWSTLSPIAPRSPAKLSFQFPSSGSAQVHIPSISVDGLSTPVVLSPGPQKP
The conditions noted are these: protein: recombinant; tags: N-terminal GST; dsDNA, one strand shown. In short, it runs like this:
as §1

The next test concerns the target T3, GABPA (Homo sapiens, UniProt Q06546 1-454).
T3 sequence: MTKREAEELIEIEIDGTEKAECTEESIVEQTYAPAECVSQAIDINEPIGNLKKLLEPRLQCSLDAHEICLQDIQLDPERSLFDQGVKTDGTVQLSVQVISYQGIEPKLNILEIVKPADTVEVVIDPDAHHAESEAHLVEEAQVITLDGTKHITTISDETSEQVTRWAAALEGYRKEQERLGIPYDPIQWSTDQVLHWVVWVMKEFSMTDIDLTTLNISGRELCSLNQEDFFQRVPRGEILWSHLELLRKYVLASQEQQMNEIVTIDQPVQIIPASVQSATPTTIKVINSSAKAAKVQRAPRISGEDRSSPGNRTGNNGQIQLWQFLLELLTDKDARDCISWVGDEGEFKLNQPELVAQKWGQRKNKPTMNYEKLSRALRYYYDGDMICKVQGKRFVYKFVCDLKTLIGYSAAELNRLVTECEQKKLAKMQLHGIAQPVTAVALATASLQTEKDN
Conditions: protein: recombinant; tags: N-terminal GST; dsDNA, one strand shown. In short, it runs like this: as §1

A further test concerns the target T4, ERG (Homo sapiens, UniProt P11308 1-479).
T4 sequence: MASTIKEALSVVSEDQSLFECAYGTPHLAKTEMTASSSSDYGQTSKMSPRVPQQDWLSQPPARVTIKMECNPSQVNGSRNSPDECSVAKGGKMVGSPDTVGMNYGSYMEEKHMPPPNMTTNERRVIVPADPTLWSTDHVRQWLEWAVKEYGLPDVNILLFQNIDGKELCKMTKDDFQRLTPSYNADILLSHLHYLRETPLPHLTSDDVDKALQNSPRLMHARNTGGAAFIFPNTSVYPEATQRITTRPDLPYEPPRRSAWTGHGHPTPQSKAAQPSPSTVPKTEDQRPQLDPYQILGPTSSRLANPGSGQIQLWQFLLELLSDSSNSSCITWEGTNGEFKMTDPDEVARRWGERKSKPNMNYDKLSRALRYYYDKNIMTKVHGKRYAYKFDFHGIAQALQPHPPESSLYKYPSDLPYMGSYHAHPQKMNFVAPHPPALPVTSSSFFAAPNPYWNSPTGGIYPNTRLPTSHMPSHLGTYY
The conditions noted are these: protein: recombinant; tags: N-terminal GST; dsDNA, one strand shown. In short, it runs like this:
as §1

Another test has as its target ELF1 (Homo sapiens, UniProt P32519 1-619). Conditions: protein: recombinant; tags: N-terminal GST; dsDNA, one strand shown. The essentials:
as §1

For a further test, the target named is T5, EHF (Homo sapiens, UniProt Q9NZC4 1-300).
T5 sequence: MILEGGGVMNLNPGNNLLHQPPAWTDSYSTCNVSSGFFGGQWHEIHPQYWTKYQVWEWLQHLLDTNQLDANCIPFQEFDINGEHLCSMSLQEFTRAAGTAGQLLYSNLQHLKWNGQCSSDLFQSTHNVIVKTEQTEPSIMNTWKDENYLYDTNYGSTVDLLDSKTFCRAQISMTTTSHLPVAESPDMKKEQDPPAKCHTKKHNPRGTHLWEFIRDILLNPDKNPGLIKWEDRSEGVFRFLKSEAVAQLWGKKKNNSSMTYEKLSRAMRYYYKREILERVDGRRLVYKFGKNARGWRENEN
Conditions: protein: recombinant; tags: N-terminal GST; dsDNA, one strand shown. The essentials: as §1

The next test addresses SPI1 (Homo sapiens, UniProt P17947 1-270). Conditions: protein: recombinant; tags: N-terminal GST; dsDNA, one strand shown. In short, it runs like this: as §1
For another test, the target named is SPIB (Homo sapiens, UniProt Q01892 1-262). Conditions: protein: recombinant; tags: N-terminal GST; dsDNA, one strand shown. In short, it runs like this: as §1
SPIB, sequence (Q01892 whole entry): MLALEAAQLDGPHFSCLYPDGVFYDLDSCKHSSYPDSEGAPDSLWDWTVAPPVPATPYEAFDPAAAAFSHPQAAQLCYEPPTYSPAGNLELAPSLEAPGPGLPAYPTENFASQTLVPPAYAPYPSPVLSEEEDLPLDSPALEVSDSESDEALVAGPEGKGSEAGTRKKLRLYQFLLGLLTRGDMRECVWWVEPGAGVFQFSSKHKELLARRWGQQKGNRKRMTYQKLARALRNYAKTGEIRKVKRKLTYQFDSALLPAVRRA
A further test concerns the target T6, ELK3 (Homo sapiens, UniProt P41970 1-407).
T6 sequence: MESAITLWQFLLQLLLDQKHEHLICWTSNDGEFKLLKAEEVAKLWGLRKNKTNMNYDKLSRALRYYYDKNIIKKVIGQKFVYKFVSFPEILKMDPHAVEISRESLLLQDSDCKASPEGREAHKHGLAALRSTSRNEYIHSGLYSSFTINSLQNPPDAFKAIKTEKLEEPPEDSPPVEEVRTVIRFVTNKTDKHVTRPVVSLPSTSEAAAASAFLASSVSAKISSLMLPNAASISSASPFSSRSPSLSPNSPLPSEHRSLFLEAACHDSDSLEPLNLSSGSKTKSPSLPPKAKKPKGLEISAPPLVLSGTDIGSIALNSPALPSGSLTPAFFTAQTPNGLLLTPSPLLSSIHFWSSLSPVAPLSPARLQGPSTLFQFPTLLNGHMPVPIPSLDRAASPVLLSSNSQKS
Conditions: protein: recombinant; tags: N-terminal GST; dsDNA, one strand shown. In short, it runs like this: as §1

Another test addresses T7, FEV (Homo sapiens, UniProt Q99581 1-238).
T7 sequence: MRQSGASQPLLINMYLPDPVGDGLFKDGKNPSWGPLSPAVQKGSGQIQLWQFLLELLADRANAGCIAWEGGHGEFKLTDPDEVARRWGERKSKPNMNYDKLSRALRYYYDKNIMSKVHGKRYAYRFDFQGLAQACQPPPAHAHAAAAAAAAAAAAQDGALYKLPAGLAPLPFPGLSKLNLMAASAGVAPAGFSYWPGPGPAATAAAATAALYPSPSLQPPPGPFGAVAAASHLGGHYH
Conditions: protein: recombinant; tags: N-terminal GST; dsDNA, one strand shown. In short, it runs like this: as §1

The target of another test is ETV5 (Homo sapiens, UniProt P41161 1-510). Conditions: protein: recombinant; tags: N-terminal GST; dsDNA, one strand shown. The essentials:
as §1

A further test addresses HSF1 (Homo sapiens, UniProt Q00613 1-529). The conditions noted are these: protein: recombinant; tags: N-terminal GST; chain copies: 3; dsDNA, one strand shown. The essentials:
as §1

For the next test, the target named is T8, SPIC (Homo sapiens, UniProt Q8N5J4 1-248).
T8 sequence: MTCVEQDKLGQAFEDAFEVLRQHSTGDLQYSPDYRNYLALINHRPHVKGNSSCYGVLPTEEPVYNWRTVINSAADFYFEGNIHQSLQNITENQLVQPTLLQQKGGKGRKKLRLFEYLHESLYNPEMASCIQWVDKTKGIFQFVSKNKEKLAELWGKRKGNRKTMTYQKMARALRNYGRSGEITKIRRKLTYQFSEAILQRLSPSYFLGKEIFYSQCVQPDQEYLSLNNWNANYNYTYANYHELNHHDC
Conditions: protein: recombinant; tags: N-terminal GST; dsDNA, one strand shown. The essentials:
as §1

For a further test, the target named is ELF4 (Homo sapiens, UniProt Q99607 1-663). Conditions: protein: recombinant; tags: N-terminal GST; dsDNA, one strand shown. In short, it runs like this: as §1
ELF4, sequence (Q99607 whole entry): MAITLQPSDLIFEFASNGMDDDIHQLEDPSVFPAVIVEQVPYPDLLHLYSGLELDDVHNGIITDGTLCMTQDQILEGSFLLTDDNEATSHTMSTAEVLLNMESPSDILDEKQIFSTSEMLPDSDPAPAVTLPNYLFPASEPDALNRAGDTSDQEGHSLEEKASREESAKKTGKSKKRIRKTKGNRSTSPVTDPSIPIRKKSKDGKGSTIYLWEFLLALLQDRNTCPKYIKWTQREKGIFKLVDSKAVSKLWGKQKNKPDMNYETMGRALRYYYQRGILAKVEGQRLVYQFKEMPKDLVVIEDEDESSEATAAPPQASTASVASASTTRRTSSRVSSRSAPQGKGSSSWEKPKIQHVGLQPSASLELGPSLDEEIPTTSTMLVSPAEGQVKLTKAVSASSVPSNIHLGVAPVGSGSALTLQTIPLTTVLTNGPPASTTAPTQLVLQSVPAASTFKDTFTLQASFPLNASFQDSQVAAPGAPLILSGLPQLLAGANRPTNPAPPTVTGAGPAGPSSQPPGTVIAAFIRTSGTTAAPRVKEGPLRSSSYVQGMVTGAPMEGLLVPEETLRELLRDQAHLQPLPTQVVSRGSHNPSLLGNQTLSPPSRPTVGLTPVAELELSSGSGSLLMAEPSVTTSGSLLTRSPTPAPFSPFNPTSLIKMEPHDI
The target of the next test is T9, ELK4 (Homo sapiens, UniProt P28324-2 1-405).
T9 sequence: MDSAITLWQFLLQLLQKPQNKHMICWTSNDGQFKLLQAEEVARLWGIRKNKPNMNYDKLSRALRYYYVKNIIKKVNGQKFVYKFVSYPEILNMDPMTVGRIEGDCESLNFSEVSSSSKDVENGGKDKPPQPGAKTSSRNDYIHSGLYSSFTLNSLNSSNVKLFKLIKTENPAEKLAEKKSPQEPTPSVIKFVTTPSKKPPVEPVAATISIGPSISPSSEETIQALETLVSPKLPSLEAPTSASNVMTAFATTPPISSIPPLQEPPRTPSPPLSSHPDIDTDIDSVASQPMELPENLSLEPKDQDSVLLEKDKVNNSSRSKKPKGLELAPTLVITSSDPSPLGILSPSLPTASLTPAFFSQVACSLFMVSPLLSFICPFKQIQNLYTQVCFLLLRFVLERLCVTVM
The conditions noted are these: protein: recombinant; tags: N-terminal GST; dsDNA, one strand shown. The essentials: as §1

A further test deals with T10, ETV2 (Homo sapiens, UniProt O00321 1-342).
T10 sequence: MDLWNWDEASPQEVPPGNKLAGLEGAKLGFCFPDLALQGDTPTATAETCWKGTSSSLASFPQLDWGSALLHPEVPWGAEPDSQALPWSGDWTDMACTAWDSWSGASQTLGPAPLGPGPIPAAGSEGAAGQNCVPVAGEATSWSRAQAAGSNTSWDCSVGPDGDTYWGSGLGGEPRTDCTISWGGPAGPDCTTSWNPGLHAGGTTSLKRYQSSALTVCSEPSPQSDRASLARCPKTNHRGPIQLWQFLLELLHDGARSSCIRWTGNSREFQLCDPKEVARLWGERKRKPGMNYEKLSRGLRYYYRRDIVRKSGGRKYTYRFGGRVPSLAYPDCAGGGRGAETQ
Conditions: protein: recombinant; tags: N-terminal GST; dsDNA, one strand shown. In short, it runs like this:
as §1

The target in a further test is T11, ELF3 (Homo sapiens, UniProt P78545 1-371).
T11 sequence: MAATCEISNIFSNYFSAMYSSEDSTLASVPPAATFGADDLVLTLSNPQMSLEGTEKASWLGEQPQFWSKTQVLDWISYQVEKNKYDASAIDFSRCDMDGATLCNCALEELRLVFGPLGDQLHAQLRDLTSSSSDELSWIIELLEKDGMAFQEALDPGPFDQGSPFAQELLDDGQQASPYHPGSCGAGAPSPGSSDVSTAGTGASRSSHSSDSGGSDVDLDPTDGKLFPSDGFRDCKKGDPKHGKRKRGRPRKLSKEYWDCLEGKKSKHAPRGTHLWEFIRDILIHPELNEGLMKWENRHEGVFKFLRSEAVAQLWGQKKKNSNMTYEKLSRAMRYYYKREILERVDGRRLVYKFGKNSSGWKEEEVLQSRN
The conditions noted are these: protein: recombinant; tags: N-terminal GST; dsDNA, one strand shown. The essentials:
as §1

For another test, the target named is CRX (Homo sapiens, UniProt O43186 1-299). The conditions noted are these: protein: recombinant; tags: N-terminal GST; dsDNA, one strand shown. In short, it runs like this:
as §1

The next test concerns the target ETV1 (Homo sapiens, UniProt P50549 1-477). The conditions noted are these: protein: recombinant; tags: N-terminal GST; dsDNA, one strand shown. In short, it runs like this:
as §1

ETV1, sequence (P50549 whole entry): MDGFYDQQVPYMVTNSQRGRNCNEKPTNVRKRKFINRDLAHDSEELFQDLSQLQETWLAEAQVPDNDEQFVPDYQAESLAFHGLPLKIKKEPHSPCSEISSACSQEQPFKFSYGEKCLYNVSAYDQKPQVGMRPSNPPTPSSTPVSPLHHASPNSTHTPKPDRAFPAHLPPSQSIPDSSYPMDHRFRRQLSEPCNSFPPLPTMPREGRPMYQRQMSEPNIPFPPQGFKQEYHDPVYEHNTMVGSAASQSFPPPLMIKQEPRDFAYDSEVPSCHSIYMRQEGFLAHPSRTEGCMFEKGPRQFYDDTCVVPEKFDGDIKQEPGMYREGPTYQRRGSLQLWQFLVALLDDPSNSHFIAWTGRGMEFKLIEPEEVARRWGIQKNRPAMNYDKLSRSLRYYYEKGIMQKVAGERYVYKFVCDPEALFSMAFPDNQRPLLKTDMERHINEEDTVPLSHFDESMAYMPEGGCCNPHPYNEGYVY
ETV5, sequence (P41161 whole entry): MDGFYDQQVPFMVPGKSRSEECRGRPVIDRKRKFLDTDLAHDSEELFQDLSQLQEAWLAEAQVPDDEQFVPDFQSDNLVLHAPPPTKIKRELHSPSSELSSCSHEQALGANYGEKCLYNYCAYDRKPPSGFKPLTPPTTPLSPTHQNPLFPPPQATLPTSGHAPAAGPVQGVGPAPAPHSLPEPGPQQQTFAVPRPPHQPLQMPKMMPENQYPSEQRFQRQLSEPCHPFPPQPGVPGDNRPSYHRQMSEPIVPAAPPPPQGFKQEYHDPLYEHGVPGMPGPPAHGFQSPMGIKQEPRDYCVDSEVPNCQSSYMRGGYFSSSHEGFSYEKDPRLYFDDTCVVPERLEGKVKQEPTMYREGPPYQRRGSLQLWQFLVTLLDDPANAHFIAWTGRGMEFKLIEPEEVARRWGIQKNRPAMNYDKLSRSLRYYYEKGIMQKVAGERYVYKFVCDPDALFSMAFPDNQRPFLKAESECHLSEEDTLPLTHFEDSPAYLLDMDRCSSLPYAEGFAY
CRX, sequence (O43186 whole entry): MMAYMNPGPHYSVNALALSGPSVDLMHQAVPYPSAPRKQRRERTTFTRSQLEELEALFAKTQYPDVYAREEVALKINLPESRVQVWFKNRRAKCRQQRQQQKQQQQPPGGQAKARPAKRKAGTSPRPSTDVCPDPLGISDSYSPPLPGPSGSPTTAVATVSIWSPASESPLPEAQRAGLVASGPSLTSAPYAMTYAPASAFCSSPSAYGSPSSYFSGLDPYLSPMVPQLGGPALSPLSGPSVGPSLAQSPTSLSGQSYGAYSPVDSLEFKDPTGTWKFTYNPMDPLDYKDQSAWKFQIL
HSF1, sequence (Q00613 whole entry): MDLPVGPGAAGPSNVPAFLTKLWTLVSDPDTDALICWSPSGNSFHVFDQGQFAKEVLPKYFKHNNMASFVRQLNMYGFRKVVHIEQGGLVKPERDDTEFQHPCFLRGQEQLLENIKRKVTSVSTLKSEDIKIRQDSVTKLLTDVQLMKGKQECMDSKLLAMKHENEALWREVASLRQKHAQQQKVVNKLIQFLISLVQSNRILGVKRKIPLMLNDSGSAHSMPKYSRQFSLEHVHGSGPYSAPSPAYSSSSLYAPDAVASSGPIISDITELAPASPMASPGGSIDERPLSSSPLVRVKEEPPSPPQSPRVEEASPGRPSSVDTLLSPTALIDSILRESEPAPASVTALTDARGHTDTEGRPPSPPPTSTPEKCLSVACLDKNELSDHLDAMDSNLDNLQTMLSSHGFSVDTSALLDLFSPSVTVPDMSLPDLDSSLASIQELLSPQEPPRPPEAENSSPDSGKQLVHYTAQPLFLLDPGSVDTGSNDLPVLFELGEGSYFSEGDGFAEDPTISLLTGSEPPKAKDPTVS
ELF1, sequence (P32519 whole entry): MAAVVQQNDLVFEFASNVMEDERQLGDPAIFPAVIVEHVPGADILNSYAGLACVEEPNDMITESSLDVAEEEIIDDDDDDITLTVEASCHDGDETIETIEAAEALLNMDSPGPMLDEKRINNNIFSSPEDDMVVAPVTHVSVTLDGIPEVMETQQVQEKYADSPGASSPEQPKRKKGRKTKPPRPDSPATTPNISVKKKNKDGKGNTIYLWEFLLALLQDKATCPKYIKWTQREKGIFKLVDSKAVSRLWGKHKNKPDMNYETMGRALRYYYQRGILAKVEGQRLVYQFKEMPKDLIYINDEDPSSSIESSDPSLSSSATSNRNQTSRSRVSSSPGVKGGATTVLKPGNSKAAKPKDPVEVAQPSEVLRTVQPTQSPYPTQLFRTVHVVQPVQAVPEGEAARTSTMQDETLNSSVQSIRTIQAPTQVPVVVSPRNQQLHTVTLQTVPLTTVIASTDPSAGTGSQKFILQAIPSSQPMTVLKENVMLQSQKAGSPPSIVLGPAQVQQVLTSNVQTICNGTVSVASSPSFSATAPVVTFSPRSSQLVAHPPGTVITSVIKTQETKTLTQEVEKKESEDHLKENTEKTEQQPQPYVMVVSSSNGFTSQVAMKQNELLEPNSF

For AAAAAC, the binding signal is 1.31 fold enrichment (6-mer frequency, TF over GST control) with FLI1; 1.12 fold enrichment (6-mer frequency, TF over GST control) with ELK1; 1.26 fold enrichment (6-mer frequency, TF over GST control) with GABPA; 1.26 fold enrichment (6-mer frequency, TF over GST control) in the test with ERG; 1.23 fold enrichment (6-mer frequency, TF over GST control) with ELF1; 1.28 fold enrichment (6-mer frequency, TF over GST control) with EHF. The binding signal in the test with SPI1 was 1.46 fold enrichment (6-mer frequency, TF over GST control); with SPIB, 1.24 fold enrichment (6-mer frequency, TF over GST control); in the test with ELK3, 1.31 fold enrichment (6-mer frequency, TF over GST control); with FEV, 1.28 fold enrichment (6-mer frequency, TF over GST control); with ETV5, 1.26 fold enrichment (6-mer frequency, TF over GST control); in the test with HSF1 it was 1.19 fold enrichment (6-mer frequency, TF over GST control). Besides, the binding signal is 1.27 fold enrichment (6-mer frequency, TF over GST control) with SPIC; 1.31 fold enrichment (6-mer frequency, TF over GST control) with ELF4; 1.14 fold enrichment (6-mer frequency, TF over GST control) with ELK4; 1.32 fold enrichment (6-mer frequency, TF over GST control) with ETV2; 1.3 fold enrichment (6-mer frequency, TF over GST control) with ELF3; 1.16 fold enrichment (6-mer frequency, TF over GST control) with CRX. For the same sequence, the binding signal with ETV1 was 1.27 fold enrichment (6-mer frequency, TF over GST control).
